For 17 compounds, outcome and AC50 results are on record in PubChem BioAssay (EPA / NIEHS).

The structures appear in SMILES notation. Inconclusive results are not listed. Activity calls are given as the source filed them. Rule for the calls: active = hit-call score of the fitted dose curve at least 0.9, where 1 is the maximum; inconclusive = response in the unintended direction; inactive = score below 0.9.

The target in assay [1] is human Vascular Endothelial Growth Factor Receptor 1 (VEGFR1), FLT1 (gene 2321) (UniProt P17948). Briefly: NVS_ENZ_hVEGFR1: NovaScreen (NVS) Enzymatic Assay for human Vascular Endothelial Growth Factor Receptor 1 (VEGFR1) (AID 2283226). The essentials: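 Kinase activity of recombinant human VEGFR1 was read by fluorescence after electrophoretic separation of product from substrate, 1 h post-dosing; initial duplicate single-point testing at 25 uM, followed by concentration-series follow-up, with DMSO as baseline.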

For assay [2], the target named is human Tyrosine Protein Kinase Receptor Tie-2 (Tie2), TEK (gene 7010) (UniProt Q02763). Briefly: NVS_ENZ_hTie2: NovaScreen (NVS) Enzymatic Assay for human Tyrosine Protein Kinase Receptor Tie-2 (Tie2) (AID 2283225). The essentials: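 Substrate and product were separated by mobility shift and detected by fluorescence after a 1-hour reaction with recombinant Tie2. Chemicals passing a 25 uM single-point screen were titrated to a maximum of 50 uM. Results were normalized to DMSO baseline.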

The target in assay [3] is human Protein Tyrosine Phosphatase Non-receptor Type 2 (PTPN2), PTPN2 (gene 5771) (UniProt P17706). Briefly: NVS_ENZ_hPTPN2: NovaScreen (NVS) Enzymatic Assay for human Protein Tyrosine Phosphatase Non-receptor Type 2 (PTPN2) (AID 2283207). A digest of the protocol: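 Activity measured as fluorescence after mobility-shift separation of substrate and product, 1 h after compound. Duplicate single-point 25 uM primary testing, concentration series for actives; inhibition scored as signal loss relative to DMSO baseline.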
Sequence of human Protein Tyrosine Phosphatase Non-receptor Type 2 (PTPN2), PTPN2 (gene 5771) (P17706 whole entry, looked up): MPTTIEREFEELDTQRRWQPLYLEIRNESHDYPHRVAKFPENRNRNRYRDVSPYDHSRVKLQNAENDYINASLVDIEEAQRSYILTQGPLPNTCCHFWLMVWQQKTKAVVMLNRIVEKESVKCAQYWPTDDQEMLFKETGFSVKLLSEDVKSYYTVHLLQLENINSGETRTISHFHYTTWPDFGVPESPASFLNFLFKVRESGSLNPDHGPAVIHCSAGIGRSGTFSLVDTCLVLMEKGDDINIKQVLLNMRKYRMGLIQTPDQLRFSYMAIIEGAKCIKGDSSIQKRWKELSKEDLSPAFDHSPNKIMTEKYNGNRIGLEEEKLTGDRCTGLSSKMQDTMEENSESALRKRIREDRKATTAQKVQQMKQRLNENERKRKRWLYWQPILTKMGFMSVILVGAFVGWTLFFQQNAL

Assay [4] has as its target human Raf-1 Proto-Oncogene, serine/threonine Kinase (RAF1), RAF1 (gene 5894) (UniProt P04049). Kind of assay: NVS_ENZ_hRAF1: NovaScreen (NVS) Enzymatic Assay for human Raf-1 Proto-Oncogene, serine/threonine Kinase (RAF1) (AID 2283216). The essentials:
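Single-point screening at 25 uM (duplicate), followed by singleton concentration-response to 50 uM maximum for chemicals exceeding threshold. Enzyme activity from fluorescent substrate-product mobility-shift separation after 1 h, relative to DMSO.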

Assay [5] concerns the target human Sirtuin 3 (SIRT3), SIRT3 (gene 23410) (UniProt Q9NTG7). Kind of assay: NVS_ENZ_hSIRT3: NovaScreen (NVS) Enzymatic Assay for human Sirtuin 3 (SIRT3) (AID 2283222). A digest of the protocol: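 Cell-free enzyme assay with recombinant protein and fluorescent substrate, product separated by electrophoretic mobility shift; read 1 hour after dosing. Screened in duplicate at 25 uM, then singleton concentration-response up to 50 uM; loss of signal versus DMSO.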

In assay [6] the target is human Tropomyosin Receptor Kinase A (TRKA), NTRK1 (gene 4914) (UniProt P04629). Kind of assay: NVS_ENZ_hTrkA: NovaScreen (NVS) Enzymatic Assay for human Tropomyosin Receptor Kinase A (TRKA) (AID 2283224). The essentials: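 Compounds were screened at 25 uM in duplicate, then concentration series to a 50 uM top for those meeting threshold (e.g. 30% inhibition). Enzyme was recombinant human TrkA, incubated 1 h. Product formation was quantified by fluorescence after mobility-shift separation.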
Sequence of human Tropomyosin Receptor Kinase A (TRKA), NTRK1 (gene 4914) (P04629 whole entry, looked up): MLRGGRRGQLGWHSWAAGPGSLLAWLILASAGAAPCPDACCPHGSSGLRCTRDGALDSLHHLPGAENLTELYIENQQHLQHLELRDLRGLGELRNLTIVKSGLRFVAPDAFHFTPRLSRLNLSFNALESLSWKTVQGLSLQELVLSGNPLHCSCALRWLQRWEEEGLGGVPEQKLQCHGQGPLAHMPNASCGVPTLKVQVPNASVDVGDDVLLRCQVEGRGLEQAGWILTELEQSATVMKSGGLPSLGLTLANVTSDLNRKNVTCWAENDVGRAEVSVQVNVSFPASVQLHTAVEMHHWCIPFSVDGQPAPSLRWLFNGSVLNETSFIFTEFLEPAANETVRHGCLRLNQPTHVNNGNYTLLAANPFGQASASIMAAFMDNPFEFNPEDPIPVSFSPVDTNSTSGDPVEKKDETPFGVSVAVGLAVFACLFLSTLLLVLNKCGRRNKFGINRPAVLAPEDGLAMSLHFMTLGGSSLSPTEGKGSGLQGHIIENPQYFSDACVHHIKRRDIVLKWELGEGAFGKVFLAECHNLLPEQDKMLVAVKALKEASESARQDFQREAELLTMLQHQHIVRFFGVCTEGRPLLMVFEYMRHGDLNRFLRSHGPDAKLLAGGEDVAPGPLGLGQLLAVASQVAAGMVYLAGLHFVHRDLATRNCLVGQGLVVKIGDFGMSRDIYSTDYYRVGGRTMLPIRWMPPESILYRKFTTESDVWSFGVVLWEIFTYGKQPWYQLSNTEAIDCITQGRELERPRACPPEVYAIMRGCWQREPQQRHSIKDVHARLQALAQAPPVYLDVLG

The target in assay [7] is human Protein Tyrosine Phosphatase Non-receptor Type 4 (PTPN4), PTPN4 (gene 5775) (UniProt P29074). Kind of assay: NVS_ENZ_hPTPN4: NovaScreen (NVS) Enzymatic Assay for human Protein Tyrosine Phosphatase Non-receptor Type 4 (PTPN4) (AID 2283208). The essentials: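 Screened in duplicate at 25 uM, with hits then titrated to a top concentration of 50 uM. Recombinant Sf9-derived PTPN4 turnover was read by fluorescence with electrophoretic separation, 1.33 h after compound addition. DMSO served as baseline.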

Assay [8] deals with human Protein Tyrosine Phosphatase Non-receptor Type 9 (PTPN9), PTPN9 (gene 5780) (UniProt P43378). Briefly: NVS_ENZ_hPTPN9: NovaScreen (NVS) Enzymatic Assay for human Protein Tyrosine Phosphatase Non-receptor Type 9 (PTPN9) (AID 2283209). A digest of the protocol:
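Sf9-expressed enzyme in a cell-free assay, fluorescence read 1.33 h after dosing with mobility-shift separation of substrate and product. Tested at 25 uM in duplicate, then up to 50 uM; signal loss versus DMSO.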

In assay [9] the target is human Protein Tyrosine Phosphatase Receptor Type B (PTPRB), PTPRB (gene 5787) (UniProt P23467). Briefly: NVS_ENZ_hPTPRB: NovaScreen (NVS) Enzymatic Assay for human Protein Tyrosine Phosphatase Receptor Type B (PTPRB) (AID 2283211). A digest of the protocol:
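Recombinant human PTPRB with a fluorescent substrate, product separated by electrophoretic mobility shift; read 1 h after dosing. Primary screen in duplicate at 25 uM; actives then retested in concentration series; loss of signal versus DMSO.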

The target in assay [10] is human Protein Tyrosine Phosphatase Receptor Type F (PTPRF), PTPRF (gene 5792) (UniProt P10586). Briefly: NVS_ENZ_hPTPRF: NovaScreen (NVS) Enzymatic Assay for human Protein Tyrosine Phosphatase Receptor Type F (PTPRF) (AID 2283213). The essentials: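 Cell-free fluorescence enzyme assay with recombinant protein and substrate; product separated by electrophoretic mobility shift. Read 1 h after dosing, single 25 uM duplicate screen, then concentration-response up to 50 uM; loss of signal vs DMSO.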
Sequence of human Protein Tyrosine Phosphatase Receptor Type F (PTPRF), PTPRF (gene 5792) (P10586 whole entry, looked up): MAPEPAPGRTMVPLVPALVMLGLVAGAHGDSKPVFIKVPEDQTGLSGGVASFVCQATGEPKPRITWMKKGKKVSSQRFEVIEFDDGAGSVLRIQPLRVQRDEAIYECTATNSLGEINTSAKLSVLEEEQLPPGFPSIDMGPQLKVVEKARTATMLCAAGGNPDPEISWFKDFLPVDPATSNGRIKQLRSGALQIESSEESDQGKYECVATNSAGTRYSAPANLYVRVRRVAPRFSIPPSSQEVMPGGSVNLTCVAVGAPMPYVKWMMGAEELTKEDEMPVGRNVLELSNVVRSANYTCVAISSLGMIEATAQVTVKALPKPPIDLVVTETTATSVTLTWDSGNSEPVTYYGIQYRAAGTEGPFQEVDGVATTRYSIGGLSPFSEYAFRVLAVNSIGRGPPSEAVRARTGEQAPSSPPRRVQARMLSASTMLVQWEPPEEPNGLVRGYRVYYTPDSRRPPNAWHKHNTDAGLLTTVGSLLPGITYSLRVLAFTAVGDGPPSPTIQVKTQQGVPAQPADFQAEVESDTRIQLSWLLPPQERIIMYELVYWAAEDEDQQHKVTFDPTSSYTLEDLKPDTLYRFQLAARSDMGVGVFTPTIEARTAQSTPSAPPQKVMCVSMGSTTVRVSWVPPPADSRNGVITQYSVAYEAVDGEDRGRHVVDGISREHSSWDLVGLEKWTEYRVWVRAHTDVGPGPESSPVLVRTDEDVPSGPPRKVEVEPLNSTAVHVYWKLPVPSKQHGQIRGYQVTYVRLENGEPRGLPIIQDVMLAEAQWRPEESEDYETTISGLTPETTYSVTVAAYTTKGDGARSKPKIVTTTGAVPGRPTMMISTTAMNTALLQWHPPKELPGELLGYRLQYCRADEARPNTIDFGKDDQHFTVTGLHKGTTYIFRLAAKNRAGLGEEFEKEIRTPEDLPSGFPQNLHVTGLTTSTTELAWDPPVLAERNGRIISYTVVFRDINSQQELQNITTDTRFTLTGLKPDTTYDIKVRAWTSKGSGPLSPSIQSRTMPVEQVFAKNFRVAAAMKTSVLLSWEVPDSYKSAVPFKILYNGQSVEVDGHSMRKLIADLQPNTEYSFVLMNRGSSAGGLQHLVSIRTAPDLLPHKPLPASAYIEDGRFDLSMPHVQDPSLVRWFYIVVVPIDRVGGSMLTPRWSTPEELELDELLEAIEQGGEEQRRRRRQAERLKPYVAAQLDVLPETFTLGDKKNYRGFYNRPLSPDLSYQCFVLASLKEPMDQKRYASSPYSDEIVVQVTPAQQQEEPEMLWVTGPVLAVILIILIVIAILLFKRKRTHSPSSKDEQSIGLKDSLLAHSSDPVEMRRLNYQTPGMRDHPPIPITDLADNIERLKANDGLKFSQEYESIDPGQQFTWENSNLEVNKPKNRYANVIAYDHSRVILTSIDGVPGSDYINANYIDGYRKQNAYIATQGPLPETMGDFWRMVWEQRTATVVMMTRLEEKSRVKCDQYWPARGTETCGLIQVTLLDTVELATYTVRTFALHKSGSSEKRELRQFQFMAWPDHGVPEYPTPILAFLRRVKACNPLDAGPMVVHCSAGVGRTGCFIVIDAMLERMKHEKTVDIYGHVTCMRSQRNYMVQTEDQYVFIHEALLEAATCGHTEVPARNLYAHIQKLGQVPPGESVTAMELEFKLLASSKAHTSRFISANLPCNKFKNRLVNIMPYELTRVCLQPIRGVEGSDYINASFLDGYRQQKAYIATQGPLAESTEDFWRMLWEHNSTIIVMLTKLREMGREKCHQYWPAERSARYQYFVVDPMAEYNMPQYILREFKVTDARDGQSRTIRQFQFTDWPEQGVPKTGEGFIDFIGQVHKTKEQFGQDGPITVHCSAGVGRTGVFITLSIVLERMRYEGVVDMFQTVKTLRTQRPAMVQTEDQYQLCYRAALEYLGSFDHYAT

Assay [11] has as its target human Protein Tyrosine Phosphatase Receptor Type M (PTPRM), PTPRM (gene 5797) (UniProt P28827). Briefly: NVS_ENZ_hPTPRM: NovaScreen (NVS) Enzymatic Assay for human Protein Tyrosine Phosphatase Receptor Type M (PTPRM) (AID 2283215). A digest of the protocol:
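Read-out is fluorescence after electrophoretic separation of substrate and product, taken 1.33 h post-dosing with recombinant enzyme. Compounds screened at 25 uM in duplicate, then concentration series for actives; activity as signal loss relative to DMSO.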

For assay [12], the target named is human Sirtuin 1 (SIRT1), SIRT1 (gene 23411) (UniProt Q96EB6). Kind of assay: NVS_ENZ_hSIRT1: NovaScreen (NVS) Enzymatic Assay for human Sirtuin 1 (SIRT1) (AID 2283219). A digest of the protocol: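 Cell-free recombinant SIRT1 with a fluorescent substrate; substrate and product separated by electrophoretic mobility shift and read by fluorescence intensity, 1 h after dosing. Primary screen at 25 uM in duplicate; hits re-run in concentration-response up to 50 uM, relative to DMSO.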

The target of assay [13] is rabbit Imidazoline 2 Central (I2C), CKB (gene 100009085) (UniProt P00567). Briefly: NVS_ENZ_rabI2C: NovaScreen (NVS) Enzymatic Assay for rabbit Imidazoline 2 Central (I2C) (AID 2283228). A digest of the protocol:
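Rabbit brain membranes, cell-free; readout by filter-based scintillation counting 1.5 hours after dosing, loss of signal vs DMSO. Initial duplicate test at 25 uM, then concentration-response with 50 uM top concentration.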

Assay [14] addresses human SRC Proto-Oncogene, Non-receptor Tyrosine Kinase (SRC), SRC (gene 6714) (UniProt P12931). Kind of assay: NVS_ENZ_hSRC: NovaScreen (NVS) Enzymatic Assay for human SRC Proto-Oncogene, Non-receptor Tyrosine Kinase (SRC) (AID 2283223). The essentials: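 Compounds passing 30% inhibition at 25 uM (duplicate) were titrated to a top concentration of 50 uM. Enzyme activity read by fluorescence with mobility-shift substrate/product separation after 1 h; DMSO baseline.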

In assay [15] the target is Tyrosine-protein phosphatase non-receptor type 14 (Homo sapiens) (UniProt Q15678). Kind of assay: NVS_ENZ_hPTPN14: NovaScreen (NVS) Enzymatic Assay for human Protein Tyrosine Phosphatase Non-receptor Type 14 (PTPN14) (AID 2283206). A digest of the protocol: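 Fluorescent substrate turnover by recombinant human PTPN14 was measured 0.5 h after compound addition, with substrate and product separated by mobility shift. Single-point screening at 25 uM, then concentration-response up to 50 uM for chemicals meeting threshold (e.g., 30% inhibition).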

Assay [16] concerns the target rat Adenylate Cyclase, Forskolin Stimulated, Adcy5 (gene 64532) (UniProt Q04400). Briefly: NVS_ENZ_rACFSKBinding: NovaScreen (NVS) Enzymatic Assay for rat Adenylate Cyclase, Forskolin Stimulated (AID 2283232). The essentials:
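Chemicals were first tested at 25 uM in duplicate, then hits run as concentration series with top concentration 50 uM. Enzyme source was rat forebrain membranes; radiometric filter read-out after 1 h, referenced to DMSO.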

Assay [17] concerns the target human Sirtuin 2 (SIRT2), SIRT2 (gene 22933) (UniProt Q8IXJ6). Briefly: NVS_ENZ_hSIRT2: NovaScreen (NVS) Enzymatic Assay for human Sirtuin 2 (SIRT2) (AID 2283217). A digest of the protocol: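 Single-point duplicate screen at 25 uM, then concentration-response (max 50 uM) for chemicals passing threshold. Enzyme activity of recombinant human SIRT2 measured after 1 hr by fluorescence with mobility-shift separation of product; DMSO baseline.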

Sequence of human Raf-1 Proto-Oncogene, serine/threonine Kinase (RAF1), RAF1 (gene 5894) (P04049 whole entry, looked up): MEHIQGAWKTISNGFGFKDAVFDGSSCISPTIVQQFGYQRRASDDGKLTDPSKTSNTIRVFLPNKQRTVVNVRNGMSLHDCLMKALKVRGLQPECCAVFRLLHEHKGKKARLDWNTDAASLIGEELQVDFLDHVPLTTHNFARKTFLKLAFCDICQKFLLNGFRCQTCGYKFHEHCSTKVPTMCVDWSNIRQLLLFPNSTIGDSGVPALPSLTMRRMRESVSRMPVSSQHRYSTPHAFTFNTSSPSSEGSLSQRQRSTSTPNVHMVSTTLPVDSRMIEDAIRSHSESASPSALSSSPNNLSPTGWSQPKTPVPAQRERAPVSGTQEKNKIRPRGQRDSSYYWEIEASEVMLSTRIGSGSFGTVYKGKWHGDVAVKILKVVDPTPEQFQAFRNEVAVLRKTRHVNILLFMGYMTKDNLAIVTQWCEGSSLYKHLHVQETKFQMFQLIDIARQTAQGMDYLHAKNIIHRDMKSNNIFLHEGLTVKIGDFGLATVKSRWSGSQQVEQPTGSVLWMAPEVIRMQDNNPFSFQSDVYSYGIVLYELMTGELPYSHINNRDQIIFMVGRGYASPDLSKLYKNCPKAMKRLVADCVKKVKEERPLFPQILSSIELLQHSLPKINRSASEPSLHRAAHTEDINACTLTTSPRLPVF
Sequence of human Sirtuin 3 (SIRT3), SIRT3 (gene 23410) (Q9NTG7 whole entry, looked up): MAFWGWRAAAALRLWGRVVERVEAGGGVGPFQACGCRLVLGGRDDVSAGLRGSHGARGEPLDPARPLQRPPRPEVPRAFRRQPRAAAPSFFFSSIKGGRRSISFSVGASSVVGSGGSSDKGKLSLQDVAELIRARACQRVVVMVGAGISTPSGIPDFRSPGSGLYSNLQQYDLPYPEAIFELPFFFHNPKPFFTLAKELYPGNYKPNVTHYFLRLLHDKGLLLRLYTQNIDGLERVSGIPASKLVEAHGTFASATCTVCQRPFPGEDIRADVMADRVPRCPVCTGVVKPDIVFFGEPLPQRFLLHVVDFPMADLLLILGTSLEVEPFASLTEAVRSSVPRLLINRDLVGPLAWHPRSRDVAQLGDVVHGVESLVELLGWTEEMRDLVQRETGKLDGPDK
Sequence of human Sirtuin 2 (SIRT2), SIRT2 (gene 22933) (Q8IXJ6 whole entry, looked up): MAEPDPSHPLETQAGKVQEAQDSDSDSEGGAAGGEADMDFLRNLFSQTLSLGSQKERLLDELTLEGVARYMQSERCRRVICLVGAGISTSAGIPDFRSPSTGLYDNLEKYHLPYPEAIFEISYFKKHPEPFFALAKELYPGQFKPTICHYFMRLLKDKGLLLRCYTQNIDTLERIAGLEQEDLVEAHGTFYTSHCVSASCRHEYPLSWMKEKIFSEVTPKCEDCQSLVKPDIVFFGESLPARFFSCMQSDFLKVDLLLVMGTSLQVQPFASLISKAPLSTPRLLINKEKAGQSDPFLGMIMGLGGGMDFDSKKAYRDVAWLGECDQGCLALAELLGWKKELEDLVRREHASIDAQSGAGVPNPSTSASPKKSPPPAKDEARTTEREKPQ
Sequence of rabbit Imidazoline 2 Central (I2C), CKB (gene 100009085) (P00567 whole entry, looked up): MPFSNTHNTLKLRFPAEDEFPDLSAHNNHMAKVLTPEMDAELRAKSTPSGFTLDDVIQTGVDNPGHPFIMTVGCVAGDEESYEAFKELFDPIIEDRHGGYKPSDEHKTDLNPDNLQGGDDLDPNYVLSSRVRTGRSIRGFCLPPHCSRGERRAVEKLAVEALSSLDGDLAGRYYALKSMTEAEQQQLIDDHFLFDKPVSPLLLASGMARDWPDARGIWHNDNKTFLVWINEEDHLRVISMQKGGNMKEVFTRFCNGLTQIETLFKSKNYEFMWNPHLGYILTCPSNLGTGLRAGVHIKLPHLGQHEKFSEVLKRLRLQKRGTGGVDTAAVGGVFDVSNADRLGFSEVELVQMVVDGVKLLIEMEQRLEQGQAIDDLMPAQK

Consider `C=CCOC(=O)C(C)(C)OC(=O)c1cc(-n2c(=O)cc(C(F)(F)F)n(C)c2=O)ccc1Cl`, for which the outcome in assay [1] was inactive.
Regarding `OC(c1ccc(Cl)cc1)(c1ccc(Cl)cc1)C(Cl)(Cl)Cl`, the call in assay [2] was inactive.
`CN/C(=N\[N+](=O)[O-])NCc1cnc(Cl)s1`: the outcome in [3] and in assay [4] was inactive.
As to `CCCCC(C#N)(Cn1cncn1)c1ccc(Cl)cc1` (stereo unspecified), the AC50 is 10.4 µM (active) in [5] and 19.5 µM (active) in assay [6].
As to `CCCC(=NOCC)C1=C(O)CC(CC(C)SCC)CC1=O` (stereo unspecified), the outcome in assay [3], in assay [9], in assay [10], in assay [11] and in assay [4] was inactive. For the same compound, the AC50 in assay [7] was 17.9 µM (active); in assay [8], 42.2 µM (active).
Regarding `CN=C=S`, the result in [10], in assay [4] and in assay [12] was inactive.
Take `Cc1ccc(N=CN(C)C=Nc2ccc(C)cc2C)c(C)c1`: the AC50 in assay [13] was 1.21 µM (active).
For `N#CN=C1SCCN1Cc1ccc(Cl)nc1`, the call in assay [3] was inactive.
For the compound `CC(C)(C)C(=O)C(Oc1ccc(Cl)cc1)n1cncn1` (stereo unspecified), in [14], the outcome was inactive.
Regarding `CCC(C)n1c(=O)[nH]c(C)c(Br)c1=O` (stereo unspecified), the compound was classed as inactive in assay [10].
On to `CCOP(=O)(OCC)Oc1nc(Cl)c(Cl)cc1Cl`, for which the outcome in assay [15] was inactive.
As to `CC(C)Nc1nc(Cl)nc(NC(C)C)n1`, the result in assay [6] was inactive.
For `CO/N=C(/C1=NOCCO1)c1ccccc1Oc1ncnc(Oc2ccccc2Cl)c1F`, in [16], the call was inactive.
With `CCCCC(O)(Cn1cncn1)c1ccc(Cl)cc1Cl` (stereo unspecified), the half-maximal activity concentration (AC50) was 15.9 µM (active) in assay [17] and 21.9 µM (active) in [6]. Further, the compound was classed as inactive in assay [5].
Take `N#Cc1c(Cl)cccc1Cl`: the call in assay [9] and in [10] was inactive.
Turning to `Nc1cnn(-c2ccccc2)c(=O)c1Cl`, in assay [2], the outcome was inactive.
For `COP(=S)(OC)Oc1ccc([N+](=O)[O-])c(C)c1`, in assay [15], the outcome was inactive. Moreover, the AC50 in assay [17] was 12.1 µM (active).
